Measured values taken from PubChem BioAssay AID1159580 (chemical genetic matrix, 2015).
Among all 5,500 compounds or so, about 2,000 (36%) were called active. Inconclusive results (about 18%) are left out. Rule as the data show it: active = normalized growth mostly below about 0.91 (no sharp cut-off); inconclusive = no clear call, values can overlap the other calls; inactive = mostly above about 0.92. Some of the results follow.

Assay: chemical genetic growth profiling, strain panel (AID 1159580);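 also: tested at 20 µM; growth read once vehicle control cultures reached saturation at 30 °C; 1 = growth at the plate median or of vehicle wells; lower values mean less growth of the strain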
Conditions: growth OD

Measured: normalized growth

COc1c(O)cccc1O
inactive: S. cerevisiae deletion strains, locus YJL187C, strain SWE1, active compounds read low 1.02 | S. cerevisiae deletion strains, locus YJR043C, strain POL32, active compounds read low 1.03 | S. cerevisiae deletion strains, locus YJR066W, strain TOR1, active compounds read low 0.977 | S. cerevisiae deletion strains, locus YJR075W, strain HOC1, active compounds read low 1.02 | S. cerevisiae deletion strains, locus YKL009W, strain mrt4, active compounds read low 1.05 | S. cerevisiae deletion strains, locus YKL068W, active compounds read low 0.99 | S. cerevisiae deletion strains, locus YKL085W, strain MDH1 (second series), active compounds read low 1.01 | S. cerevisiae deletion strains, locus YKL085W, strain MDH1, active compounds read low 1.01 | S. cerevisiae deletion strains, locus YKL160W, strain elf1, active compounds read low 1.01 | S. cerevisiae deletion strains, locus YKR001C, strain vps1, active compounds read low 1.08 | S. cerevisiae deletion strains, locus YKR026C, strain gcn3, active compounds read low 1.02 | S. cerevisiae deletion strains, locus YKR091W, strain srl3, active compounds read low 1.02 | S. cerevisiae deletion strains, locus YLL001W, strain dnm1, active compounds read low 1.03 | S. cerevisiae deletion strains, locus YLL026W, active compounds read low 1.02 | S. cerevisiae deletion strains, locus YLL041C, strain sdh2, active compounds read low 1.02 | S. cerevisiae deletion strains, locus YLR027C, strain aat2, active compounds read low 1.01 | S. cerevisiae deletion strains, locus YLR039C, strain RIC1, active compounds read low 1.11 | S. cerevisiae deletion strains, locus YLR058C, strain SHM2, active compounds read low 1.03 | S. cerevisiae deletion strains, locus YLR102C, strain apc9, active compounds read low 1 | S. cerevisiae deletion strains, locus YLR113W, strain HOG1, active compounds read low 1.04 | S. cerevisiae deletion strains, locus YLR221C, strain rsa3, active compounds read low 1.03 | S. cerevisiae deletion strains, locus YLR258W, strain gsy2, active compounds read low 1.02 | S. cerevisiae deletion strains, locus YLR262C, strain YPT6 (second series), active compounds read low 1.03 | S. cerevisiae deletion strains, locus YLR268W, strain sec22, active compounds read low 1.05 | S. cerevisiae deletion strains, locus YLR320W, strain mms22, active compounds read low 1.04 | S. cerevisiae deletion strains, locus YLR330W, strain CHS5, active compounds read low 1.01 | S. cerevisiae deletion strains, locus YLR342W, strain FKS1, active compounds read low 1.03 | S. cerevisiae deletion strains, locus YLR357W, strain rsc2, active compounds read low 1.03 | S. cerevisiae deletion strains, locus YLR370C, strain arc18, active compounds read low 1.02 | S. cerevisiae deletion strains, locus YLR371W, strain rom2, active compounds read low 1.03 | S. cerevisiae deletion strains, locus YLR384C, strain iki3, active compounds read low 1.01 | S. cerevisiae deletion strains, locus YLR418C, strain cdc73, active compounds read low 1.1 | S. cerevisiae deletion strains, locus YML016C, strain PPZ1, active compounds read low 1.01 | S. cerevisiae deletion strains, locus YML032C, strain rad52, active compounds read low 1.01 | S. cerevisiae deletion strains, locus YML120C, strain ndi1, active compounds read low 1.01 | S. cerevisiae deletion strains, locus YML124C, strain tub3, active compounds read low 1 | S. cerevisiae deletion strains, locus YMR058W, strain fet3, active compounds read low 1.03 | S. cerevisiae deletion strains, locus YMR078C, strain ctf18, active compounds read low 1.02 | S. cerevisiae deletion strains, locus YMR125W, strain sto1, active compounds read low 1.01 | S. cerevisiae deletion strains, locus YMR129W, active compounds read low 1.02 | S. cerevisiae deletion strains, locus YMR205C, strain PFK2, active compounds read low 1.03 | S. cerevisiae deletion strains, locus YMR223W, strain ubp8, active compounds read low 1.03 | S. cerevisiae deletion strains, locus YMR231W, strain pep5, active compounds read low 1 | S. cerevisiae deletion strains, locus YMR307W, strain GAS1, active compounds read low 1.13 | S. cerevisiae deletion strains, locus YNL067W, strain RPL9B, active compounds read low 0.97 | S. cerevisiae deletion strains, locus YNL071W, strain lat1, active compounds read low 1.03 | S. cerevisiae deletion strains, locus YNL153C, strain GIM3, active compounds read low 1.02 | S. cerevisiae deletion strains, locus YNL183C, strain NPR1, active compounds read low 0.984 | S. cerevisiae deletion strains, locus YNL209W, strain ssb2, active compounds read low 1.01 | S. cerevisiae deletion strains, locus YNL233W, strain BNI4, active compounds read low 1.03 | S. cerevisiae deletion strains, locus YNL248C, strain rpa49, active compounds read low 1.04 | S. cerevisiae deletion strains, locus YNL250W, strain rad50, active compounds read low 1.05 | S. cerevisiae deletion strains, locus YNL271C, strain bni1, active compounds read low 1.02 | S. cerevisiae deletion strains, locus YNL298W, strain CLA4, active compounds read low 1.03 | S. cerevisiae deletion strains, locus YNL307C, strain MCK1, active compounds read low 1.01 | S. cerevisiae deletion strains, locus YNL322C, strain KRE1 (second series), active compounds read low 1.02 | S. cerevisiae deletion strains, locus YNL322C, strain KRE1, active compounds read low 0.99 | S. cerevisiae deletion strains, locus YNR049C, strain mso1, active compounds read low 1.02 | S. cerevisiae deletion strains, locus YNR052C, strain pop2, active compounds read low 1.04 | S. cerevisiae deletion strains, locus YOL012C, strain htz1 0.853 | S. cerevisiae deletion strains, locus YOL147C, strain pex11, active compounds read low 0.999 | S. cerevisiae deletion strains, locus YOR001W, strain rrp6, active compounds read low 1.02 | S. cerevisiae deletion strains, locus YOR061W, strain CKA2, active compounds read low 1.01 | S. cerevisiae deletion strains, locus YOR069W, strain VPS5, active compounds read low 0.996 | S. cerevisiae deletion strains, locus YOR070C, strain gyp1, active compounds read low 1.01 | S. cerevisiae deletion strains, locus YOR080W, strain dia2, active compounds read low 1.03 | S. cerevisiae deletion strains, locus YOR083W, strain WHI5, active compounds read low 1.03 | S. cerevisiae deletion strains, locus YOR106W, strain vam3, active compounds read low 1.06 | S. cerevisiae deletion strains, locus YOR136W, strain idh2, active compounds read low 1.02 | S. cerevisiae deletion strains, locus YOR144C, strain elg1, active compounds read low 1.01 | S. cerevisiae deletion strains, locus YOR184W, strain ser1, active compounds read low 1.06 | S. cerevisiae deletion strains, locus YOR231W, strain MKK1, active compounds read low 1.03 | S. cerevisiae deletion strains, locus YOR265W, strain rbl2, active compounds read low 1.01 | S. cerevisiae deletion strains, locus YOR270C, strain vph1, active compounds read low 1.13 | S. cerevisiae deletion strains, locus YOR290C, strain snf2, active compounds read low 1.03 | S. cerevisiae deletion strains, locus YOR316C, strain cot1, active compounds read low 1 | S. cerevisiae deletion strains, locus YPL051W, strain arl3, active compounds read low 0.998 | S. cerevisiae deletion strains, locus YPL078C, strain atp4, active compounds read low 1.03 | S. cerevisiae deletion strains, locus YPL106C, strain sse1, active compounds read low 1.04 | S. cerevisiae deletion strains, locus YPL240C, strain hsp82, active compounds read low 1.02 | S. cerevisiae deletion strains, locus YPL256C, strain CLN2, active compounds read low 1.01 | S. cerevisiae deletion strains, locus YPR119W, strain clb2, active compounds read low 1.01 | S. cerevisiae deletion strains, locus YPR141C, strain kar3, active compounds read low 1.01 | S. cerevisiae deletion strains, locus YPR163C, strain tif3, active compounds read low 1.03 | S. cerevisiae deletion strains, locus YPR167C, strain met16, active compounds read low 1.04 | S. cerevisiae deletion strains, strain wtn01, active compounds read low 1.04 | S. cerevisiae strains, strain wild type, active compounds read low 1
